Rows were chosen to be rich in hits. Some 12% of all compounds tested hit in one or more screens of this group.
JMJD2A Tudor: JMJD2A Tudor domain (human) inhibition | O75164 | AlphaScreen JMJD2A-Tudor / H3K4me3 peptide binding | Potency, µM (doses to about 114 µM), for the others: at the top dose activity change, negative = inhibition, actives largely listed as inhibitors | 390,000 tested, 4.4% active | AID 504339; also: % is scaled to controls: 0 for no effect and ±100 for the full control effect; nearly all actives have a fitted effect of over 50% in size
G9a inh: inhibitors of human histone lysine methyltransferase G9a; AID 504332; G9a H3K9 monomethylation, AlphaScreen, 2 h; Potency, µM (top dose mostly 102 µM), for inactives: at the top dose activity, negative = inhibition, usual class: inhibitors; Q96KQ7; 350,000 tested, 8.8% active; also: % is scaled to controls: 0 for no effect and ±100 for the full control effect; nearly all actives have a fitted effect of over 75% in size
Target sequence (Q96KQ7 913-1193 limits assumed): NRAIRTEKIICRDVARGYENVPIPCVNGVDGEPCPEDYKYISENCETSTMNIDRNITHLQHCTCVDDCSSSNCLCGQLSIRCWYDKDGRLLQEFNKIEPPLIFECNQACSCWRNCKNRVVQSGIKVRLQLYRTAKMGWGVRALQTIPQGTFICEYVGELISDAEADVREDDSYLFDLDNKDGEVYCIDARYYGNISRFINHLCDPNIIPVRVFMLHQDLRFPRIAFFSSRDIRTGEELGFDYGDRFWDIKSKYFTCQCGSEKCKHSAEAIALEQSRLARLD
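Using a bead-based AlphaScreen, monomethylated H3K9 product from 2 h room-temperature reactions (G9a 20 nM, peptide 500 nM, SAM 20 uM) was detected with 0.5 ug/mL rabbit anti-H3K9me1 antibody.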
BAZ2B block: inhibitors of human BAZ2B bromodomain. Q9UIF8. AlphaScreen BAZ2B-H3K14Ac peptide displacement. Potency, µM (top dose mostly 114 µM), for inactives: at the highest dose activity change, negative = inhibition, actives largely listed as inhibitors. 360,000 tested, 4.4% active. AID 504333; also: % is scaled to controls: 0 for no effect and ±100 for the full control effect; nearly all actives have a fitted effect of over 60% in size
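AlphaScreen displacement of biotin-H3(5-23)K14Ac peptide (50 nM final) from BAZ2B (50 nM final) in PBS pH 7.4, 0.01% Tween-20; complex preformed 30 min RT, then compounds (top 110 uM) 30 min RT, beads 20 min dark.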
HP1b chromo inh: blocks HP1-beta chromodomain binding to methylated histone tails; Potency, µM (highest dose often 114 µM), for inactives: at the highest dose activity change, negative = inhibition, actives largely listed as inhibitors; AID 540317; P83916; AlphaScreen HP1-beta / biotin-H3K9me3 peptide binding; 390,000 tested, 0.56% active; also: nearly all actives have a fitted effect of over 70% in size
Target sequence (P83916 whole entry, looked up): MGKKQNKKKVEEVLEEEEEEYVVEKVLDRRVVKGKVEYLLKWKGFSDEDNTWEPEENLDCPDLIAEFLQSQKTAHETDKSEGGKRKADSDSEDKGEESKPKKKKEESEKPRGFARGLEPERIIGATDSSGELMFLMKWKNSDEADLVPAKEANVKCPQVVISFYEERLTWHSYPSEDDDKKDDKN
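Compound inhibition of the preformed complex between 50 nM HP1-beta and 50 nM biotinylated H3K9me3 peptide was read by AlphaScreen. Buffer was PBS pH 7.4 with 0.01% Tween-20. Incubations ran 30 min at room temperature, with 10 ug/mL donor/acceptor beads.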
Sfp PPTase inh: Sfp phosphopantetheinyl transferase inhibition. Potency, µM, inactives show largest response in the series, negative = inhibition, hits mostly inhibitors. AID 1490. 310,000 tested, 3.5% active. Q9F4F7. Biochemical Sfp PPTase activity, qHTS;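 also: the enzyme is Sfp with the accession as filed and its product quenches rhodamine fluorescence; 0% = enzyme reaction without inhibitor and -100% = no enzyme wells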
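Fluorescence-quenching assay: 15 nM Sfp-PPTase preincubated 15 min at room temperature with compound, then 5 uM rhodamine-CoA and 12.5 uM BHQ-2-labelled YbbR peptide added. Fluorescence (ex 525/em 598 nm) read at start and after 30 min; difference gives rate.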
Starred values were filed as active, the others as inactive; ? = inconclusive; . = no result shown; [ ] = another dose, or the depositor's remark. Calls follow the shape of the dose curve; as a rule, active = well fitted curve in the direction sought with a large enough effect; inconclusive = small, poorly fitted or top-dose-only effect, or another doubt; inactive = no such curve, though single readings can be large; an effect the other way counts as inactive or inconclusive. Potency is read from the fitted curve at half-maximal effect.

SMILES	JMJD2A Tudor	G9a inh	BAZ2B block	HP1b chromo inh	Sfp PPTase inh
CC(C)c1ccc(-c2cc(C(=O)NN3CCN(C)CC3)c3ccccc3n2)cc1	?	50.1µM*	-35.2%	-3.7%	39.8µM*
CC(NC(=O)Cn1cc(Br)c([N+](=O)[O-])n1)c1ccccc1 (stereo not given)	-2.1%	12.6%	-8.8%	45.2%	14.7%
O=C(N/N=C(\Cc1ncc[nH]1)c1ccccc1)c1ccccc1	.	4.8%[59 µM]	-0.7%	.	19.3%
Nc1nc(Nc2ccccc2)nc2ccccc12	-5.5%[57.1 µM]	?	-31.7%	29.2%	-11.7%
CSc1nc2[nH]c(=O)n(O)c(=O)c2n1Cc1ccccc1	3.16µM*	.	.	-15.3%	.
O=C(NCc1ccc2c(c1)OCO2)c1nc(S(=O)(=O)Cc2ccccc2)ncc1Cl	-23.6%	50.1µM*	-24.7%	9.3%[57 µM]	?
NC(=O)CSc1nccn1Cc1ccccc1	2.2%	-25.0%	-1.6%	18.1%	7.2%
COc1ccc(CN2CCNC(=O)C2CC(=O)NCCC2=CCCCC2)c(F)c1 (stereo not given)	-23.5%	61.9%	-15.0%	19.0%	15.1%
O=C1CCC(C(=O)OCC(=O)N2N=C3/C(=C/c4ccccc4)CCCC3C2c2ccccc2)N1 (stereo not given)	?	56.2µM*	?	-1.0%	-24.3%
Cc1cc(Cl)c(S(=O)(=O)N2CCN(c3ccccn3)CC2)cc1OCC(=O)NC1CCCCC1	-28.1%	10.7%[12.7 µM]	-8.7%	24.5%	-0.6%
NC(=O)[C@@H]1CCNc2c(I)cc([N+](=O)[O-])cc2C(=O)N[C@@H](CCC(=O)O)C(=O)N[C@@H](CO)C(=O)N1	-14.5%	10µM*	-37.9%	30.5%	-28.0%
CC(C)(C)c1ccccc1OCCOCCNCc1ccccc1	22.4µM*	14.1µM*	79.4µM*	?	-27.1%
CCOc1ccccc1NC(=O)CSc1nc2c(sc3ccccc32)c(=O)n1CCCC(=O)NC1CCCC1	-11.1%	-39.7%[59 µM]	-17.7%	25.8%	.
c1ccc(-c2nc3ccccn3c2NC2CCCC2)nc1	?	26.0%[12.7 µM]	50.1µM*	-10.1%	10µM*
CS/C(=C\[N+](=O)[O-])Nc1ccc(OC(F)(F)F)cc1	-12.4%	50.1µM*	-31.9%	23.3%	14.6%
O=c1cc(CN2CCc3ccccc32)nc2sccn12	17.8µM*	31.6µM*	-4.6%	?	-7.0%
O=C(COc1ccc(Br)cc1)OCc1nnc(-c2ccccc2)o1	3.8%[57.1 µM]	31.9%[59 µM]	66.2%	118.0%	-11.1%
Cn1ccc2cc(-c3ccc4ncnc(NCc5ccc6c(c5)OCO6)c4c3)ccc21	.	6.9%[12.7 µM]	-36.7%	.	.
O=C(NCc1ccc2c(c1)OCO2)c1nnc(Cc2ccc(Cl)cc2)o1	-14.1%	15.4%	-0.5%	63.5%	5.5%
CCc1ccccc1N(CC(=O)NC1CCCCC1)C(=O)CNC(=O)c1ccco1	-11.2%	-5.8%	0.8%	46.9%	6.6%
CC(C)CC(=O)NC(=S)Nc1cccc2nsnc12	-13.4%	35.5µM*	-11.6%	41.4%	?
S=C1NCN(Cc2ccco2)CN1	-9.4%	2.4%	1.3%	19.1%	-2.8%
COc1ccc(-n2nc(C(=O)NCCCN3CCOCC3)c3ccccc3c2=O)c(OC)c1	56.2µM*	15.4%	-23.9%	9.4%	6.4%
CC(c1ccco1)N(C(=O)c1ccccc1NS(=O)(=O)c1cc([N+](=O)[O-])ccc1Cl)c1ccccn1 (stereo not given)	25.1µM*	3.98µM*	79.4µM*	-11.9%	?
O=S(=O)(c1ccccc1)N1CCN(S(=O)(=O)N2CCCCCC2)CC1	-1.1%	25.8%[59 µM]	1.9%	31.6%	14.4%
SMILES	JMJD2A Tudor	G9a inh	BAZ2B block	HP1b chromo inh	Sfp PPTase inh
CCc1ccc(OCC(O)CN2CCN(c3ccccn3)CC2)cc1 (stereo not given)	-27.5%	.	-7.6%	6.0%	-3.4%
CCOCCCNCC(=O)Nc1cc(S(=O)(=O)N2CCOCC2)ccc1N1CCOCC1	-12.0%	.	.	31.3%	.
CCCC1CCc2c(sc(N)c2C(N)=O)C1 (stereo not given)	?	31.6µM*	?	?	?
O=c1[nH]cnc2nc(-c3ccccc3)c(-c3ccccc3)nc12	-0.7%	12.1%[59 µM]	-6.7%	31.5%	-0.8%
Cc1cccc(NC(=O)/C(=C\c2ccc([N+](=O)[O-])o2)NC(=O)c2ccc(Cl)cc2)c1	35.5µM*	?	50.1µM*	?	11.9%
CCN1/C(=C/c2ccc3cccc(C)c3[n+]2CC)Sc2ccccc21	-27.8%	50.1µM*	50.1µM*	-5.0%	8.91µM*
O=C(NC1CCCCCCC1)c1ccco1	-0.6%	-12.8%[12.7 µM]	-4.5%	31.2%	11.4%
Cc1[nH]n(-c2ccccc2)c(=O)c1N=O	-12.0%	-8.3%[12.7 µM]	-28.1%	22.7%	4.3%
CC(=O)c1sc(-c2ccc(Cl)cc2)nc1C	11.0%	2.0%	-6.4%	65.9%	7.1%
COc1cccc(N2CCN(C(=O)c3ccc(CS(=O)c4ccc(C)cc4)o3)CC2)c1 (stereo not given)	-11.4%	50.1µM*	-26.6%	3.1%[57 µM]	8.3%
Cc1cn(C(=O)CN2C(=O)c3ccccc3C2=O)c(C)n1	-4.1%	24.0%[59 µM]	10.1%	30.8%	17.8%
CC(C)n1c(O)c(N=NC(=O)CNC(=O)Cc2ccc(Cl)cc2)c2ccccc21	?	?	-30.3%	-1.8%	8.7%
O=C(Nc1nc(-c2ccccn2)cs1)C1CC1	56.2µM*	8.8%	50.1µM*	47.3%	-11.7%
Cc1ccnc(NS(=O)(=O)c2ccc(NC(=O)C3COc4ccccc4O3)cc2)n1 (stereo not given)	17.8µM*	2.2%	-22.3%	?	16.3%
Cn1c(=O)c2ccccc2n2c(=S)[nH]nc12	3.16µM*	6.31µM*	-9.5%	79.4µM*	50.1µM*
CC(=O)c1c(C)[nH]c(C(=O)OCC(=O)Nc2cc(Cl)ccc2[N+](=O)[O-])c1C	-14.7%	50.1µM*	?	14.8%	-3.9%
NS(=O)(=O)c1ccc(N=Nc2ccc(O)c3ncccc23)cc1	20µM*	50.1µM*	3.55µM*	?	-20.5%
COc1ccccc1-n1c(CNC(=O)c2ccc(S(=O)(=O)N3CCOCC3)cc2)n[nH]c1=S	20µM*	8.91µM*	?	21.2%	-21.5%
O=C(COC(=O)c1ccc(S(=O)(=O)N2CCCCCC2)cc1)NCc1ccc(F)cc1	-14.4%	-26.0%	10.8%	5.1%	.
